From PubChem BioAssay AID1851 (National Center for Advancing Translational Sciences (NCATS), 2009)
Values joined by “and” are separate entries in the source; they are usually repeats but may differ in a detail not shown here. Equal values may be shown once. Hit rate of the full screen: of about 16,000 compounds, about 2,600 (16%) were called active. About 20% were inconclusive and are not listed. Calls come from the whole dose curve; as a rule, active = well fitted curve in the direction sought with a large enough effect; inconclusive = small, poorly fitted or top-dose-only effect, or effect the other way; inactive = no such curve, though single readings can be large or run the other way. These entries were drawn from the full list. Where a structure was tested more than once in an assay, its records may differ in their call.

molecular target: Cytochrome P450 2D6 (Homo sapiens) (UniProt P10635); experiment: Cytochrome panel assay with activity outcomes; conditions: recombinant CYP, pro-luciferin dealkylation, luminescence, p450-cyp2d6; series mostly up to 57.1 µM; activity, negative = inhibition: at the top concentration
Sequence (P10635 whole entry, looked up): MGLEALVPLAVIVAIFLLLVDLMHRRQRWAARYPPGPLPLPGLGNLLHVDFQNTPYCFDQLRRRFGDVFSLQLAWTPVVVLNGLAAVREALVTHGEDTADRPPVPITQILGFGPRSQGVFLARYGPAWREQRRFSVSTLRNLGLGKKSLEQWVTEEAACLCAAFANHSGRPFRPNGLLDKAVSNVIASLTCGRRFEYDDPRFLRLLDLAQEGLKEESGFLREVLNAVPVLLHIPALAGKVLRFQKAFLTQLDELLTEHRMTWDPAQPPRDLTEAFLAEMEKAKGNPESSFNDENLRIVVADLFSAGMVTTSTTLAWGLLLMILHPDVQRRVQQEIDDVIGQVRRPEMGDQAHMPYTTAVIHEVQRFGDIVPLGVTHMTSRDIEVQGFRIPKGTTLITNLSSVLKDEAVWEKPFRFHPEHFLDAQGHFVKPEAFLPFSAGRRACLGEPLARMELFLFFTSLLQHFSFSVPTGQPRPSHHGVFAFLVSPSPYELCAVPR
% is set by controls: 0 for no effect and ±100 for the full control effect.

Compound	activity, negative = inhibition	AC50
COc1cc(-c2ccc(=O)[nH]n2)ccc1OC(F)F	4.03% (inactive)	
COc1ccc(NC(=O)CCNS(=O)(=O)c2ccc3c(c2)CCC(=O)N3)cc1	4.53% (inactive)	
CCCCCCCCC(=O)NCc1cc(OC)c(O)cc1I		7.94 µM (active)
Cn1ncc2c(Cl)ncnc21	12.3% [at 11.4 µM] (inactive)	
CCOC(=O)c1nnn(-c2nonc2N)c1-c1ccc(C)cc1	1.09% (inactive)	
CCN(CC)S(=O)(=O)N1CCC(C(=O)NCc2ccc(C)cc2)CC1	-6.16% (inactive)	
COc1ccc(-n2nc(C(=O)NCC(=O)Nc3ccccn3)c3ccccc3c2=O)cc1	-12.4% (inactive)	
O=C(O)c1ccccc1C(=O)NNc1ccc(F)cc1	8.55% (inactive)	
O=c1cc(N2CCOCC2)oc2c(-c3ccccc3)cccc12		inactive and 25.1 µM (active)
COCCNC(=O)CSc1ncnc2sccc12	13.7% (inactive)	
COc1ccc(C(=O)/C=C(/C)N(C)C)cc1	0.83% (inactive)	
COc1ccc(Oc2nc(C)cc(C)c2S(C)(=O)=O)cc1	-6.85% (inactive)	
COc1ccc(/C=N/OCc2nc3c4c(ncn3n2)Oc2ccc3ccccc3c2C4c2ccccc2)cc1 (stereo unspecified)	-1.08% (inactive)	
COc1cc(/C=C\C(=O)N2CCC=CC2=O)cc(OC)c1OC	-0.509% [at 25.6 µM] (inactive)	
O=c1oc2cc(Oc3ccc(C(F)(F)F)cc3[N+](=O)[O-])ccc2c2c1CCCC2	20.1% (inactive)	
O=C(c1ccc2c(c1)N(Cc1ccc(F)cc1)C(=O)CS2)N1CCOCC1	10.9% (inactive)	
CC(C)(C)C(=O)[C@H]([C@@H](c1ccccc1)N1CCOCC1)N1CCOCC1	6.76% [at 11.4 µM] (inactive)	
O=C(Cn1cnc2ccccc21)NC(c1ccccc1)c1ccccc1		7.08 µM (active)
CCOC(=O)C1CCCN(C/C=C/c2ccccc2[N+](=O)[O-])C1 (stereo unspecified)		0.0708 µM (active)
CN(C)Cc1ccccc1-c1nc(NC2CC2)c2ccccc2n1		3.98 µM (active)
COc1ccc(N2CCN(C(=S)Nc3cc(C)ccc3C)CC2)cc1	-18.8% (inactive)	
COc1ccc(C(=O)N2CCC3(CC2)CN(C(=O)Nc2cccc(C#N)c2)C3)cc1	2.7% (inactive)	
C[C@@H](CC(=O)O)[C@@H](N)C(=O)O	4.74% (inactive)	
Cc1ccc(OCCNC(=O)c2cc(-n3cnnc3)ccc2Cl)cc1C	29.2% (inactive)	

Compound	activity, negative = inhibition	AC50
CCOc1c2ccc(C(=O)NCCc3cccs3)cc2nn1CC		2.24 µM (active)
Cc1c(NC(=O)CN2C(=O)C3C4C=CC(C4)C3C2=O)c(=O)n(-c2ccccc2)n1C (stereo unspecified)	-7.26% (inactive)	
N#C[C@H](Cc1ccc(O)cc1)c1ccc(O)cc1	-1.28% (inactive)	
O=C(Nc1cccn(Cc2c(Cl)cccc2Cl)c1=O)c1ccc(Cl)cc1Cl	12% (inactive)	
COc1ccc(-c2noc(N(C)CC(=O)Nc3cccc(C(F)(F)F)c3)n2)cc1		35.5 µM (active)
Cc1cccc(C)c1NC(=O)c1cc2c(=O)c3ccccc3oc2nc1C(F)(F)F	27.2% (inactive)	
Cn1c(=O)c2[nH]c(-c3ccccc3)nc2n(C)c1=O	7.89% (inactive)	
CC(C)OC(=O)CSc1nc(-c2ccc(F)cc2)nc2ccc(F)cc12	28% (inactive)	
C[C@@H](CN(C)C)CN1c2ccccc2CCc2ccccc21		12.6 µM (active) and 5.01 µM (active)
Cc1cccc(CNc2ncnc3ccc(-c4ccoc4)cc23)c1		10 µM (active)
COc1ccc(OC)c(Nc2nc(-c3cccc([N+](=O)[O-])c3)nc3ccccc23)c1	5.17% (inactive)	
CC1(C)CC(NCc2ccc3c(c2)OCO3)CCO1 (stereo unspecified)		0.631 µM (active)
CN(C)c1nc(NCc2ccccc2)nc(N/N=C/c2ccc(Cl)cc2Cl)n1	-14% (inactive)	
CCc1cccc2c(C=C(C#N)C#N)cn(CC(=O)N3CCCCC3)c12	6.92% (inactive)	
CN1C(C(=O)Nc2ccccn2)=C(O)c2sccc2S1(=O)=O	13.5% [at 25.6 µM] (inactive)	
COc1ccc(NC(=O)N2CCCC3(CCN(C(=O)c4cccn4C)CC3)C2)cc1	3.7% (inactive)	
Cc1ccc2nc(SCc3nnc(-c4ccccc4[N+](=O)[O-])o3)c(C#N)cc2c1	-4.06% (inactive)	
CCOc1[nH]n(-c2ccc(Cl)cc2)c(=O)c1C=Nc1ccc(O)cc1	11.1% (inactive)	
CC(C)C(NC(=O)C1CCCCC1)C(=O)NCc1ccccn1 (stereo unspecified)	18.3% (inactive)	
COC(=O)CNC(c1ccccc1Cl)c1cc(Br)ccc1NC(=O)CCN1CCOCC1 (stereo unspecified)	-2.43% (inactive)	
O=C(CN1CCN(Cc2ccccc2)CC1)N1CCCc2c1c(=O)oc1ccc(O)cc21		12.6 µM (active)
CCn1c2ccccc2c2cc(N=C3SC(CC(=O)Nc4ccccc4OC)C(=O)N3C)ccc21 (stereo unspecified)	-2.34% (inactive)	
CC(Sc1ccc2c(c1)OCCO2)C(=O)Nc1ncc(Cl)cc1Cl (stereo unspecified)		12.6 µM (active)
CN(CC(=O)O)Cc1c(O)c(Cl)cc(Cl)c1Cl	8.14% [at 11.4 µM] (inactive)	

Compound	activity, negative = inhibition	AC50
COc1ccc(CNC(=O)c2csc(Cc3ccc(Cl)cc3)n2)cc1		14.1 µM (active)
Cc1ccc(S(=O)(=O)N[C@H]2COC(=O)CC=C[C@@H](C)[C@H]3C=C[C@H](O)[C@@H](COC(=O)CC=C[C@H]2C)O3)cc1	-6.53% [at 11.4 µM] (inactive) and 13.3% [at 11.4 µM] (inactive)	
Cc1c(NC(=O)/C=C/C(=O)O)cccc1[N+](=O)[O-]	0.595% (inactive)	
O=C(COc1ccc(Br)cc1)Nc1ccc([N+](=O)[O-])cn1	-1.99% (inactive)	
CCn1c(=O)[nH]c2ccccc2c1=O	-1.92% (inactive)	
COc1ccc(-c2cc(C3CCN(c4cc(Cl)nc(N)n4)CC3)[nH]n2)cc1	-25.5% (inactive)	
CN(C)c1ncc2nc(-c3ccc(Cl)cc3)c(=O)n(Cc3cccs3)c2n1	0.505% (inactive)	
COc1ccccc1-c1c(C(F)(F)F)oc2cc(OC(=O)c3cccc([N+](=O)[O-])c3C)ccc2c1=O	20.9% (inactive)	
CC(=O)NCCNc1ccnc(-c2ccccc2C)n1	-10.3% (inactive)	
CO/N=C(\C(=O)N[C@@H]1C(=O)N2C(C(=O)O)=C(COC(N)=O)CS[C@@H]12)c1ccco1	10.6% [at 25.6 µM] (inactive)	
CC(C)C(NC(=O)C1CCCCC1)C(=O)NC1CCN(Cc2ccccc2)CC1 (stereo unspecified)	11.7% (inactive)	
COc1ccc(C(=O)NC(=S)NC(C)(C)C)cc1Br	3.67% (inactive)	
COc1ccc(NC(=O)CSc2ccc3c4c(cccc24)C(=O)c2ccccc2-3)cc1	-17.2% (inactive)	
Cc1ccccc1C(=O)Nc1ccc(N2CCOCC2)nc1	-3.03% (inactive)	
COC(=O)[C@H]1C[C@@H]1[C@H](NC(=O)c1ccccc1)c1ccccc1	4.63% (inactive)	
Cc1cc(NC(=O)C2CCCCC2)nc2c1c(=O)oc1ccccc12		20 µM (active)
COc1ccc(Sc2nc3ccccc3n3c(C(F)(F)F)nnc23)cc1	-12.8% (inactive)	
O=C(Nc1c(C(=O)N2CCOCC2)cnn1-c1ccccc1)c1ccco1	10.7% (inactive)	
CCOC(=O)/C(C#N)=C\N(C)C	0.62% (inactive)	
O=C(Nc1ccccc1)N1CCC2(CC1)CCN(C(=O)c1ccco1)CC2	-6.85% (inactive)	
COc1ccc(-n2c(CNC(=O)c3ccc(S(=O)(=O)N4CCCC4)cc3)n[nH]c2=S)cc1	-4.46% (inactive)	
Nc1ccccc1S(N)(=O)=O	-5.43% [at 25.6 µM] (inactive)	
Cc1ccc(C(=O)NNC(=O)c2cc3cc4ccccc4nc3s2)cc1	19.3% (inactive)	
CCCc1nnc(SCC(=O)N2CCCCC2C)n1CC1CCCO1 (stereo unspecified)	9.36% (inactive)	

Compound	activity, negative = inhibition	AC50
CCCS(=O)(=O)N1CCCC(C(=O)N2CCN(c3ccccc3)CC2)C1 (stereo unspecified)	-9.13% (inactive)	
CCNc1nc(Sc2ccc(C)cc2)cc(C(F)(F)F)n1	-17.6% (inactive)	
O=C(COc1ccc(Cl)cc1)NCCC1=CCCCC1	-19.8% (inactive)	
Cc1noc(C)c1-c1nc(Nc2ccccc2)c2ccccc2n1	6.91% (inactive)	
Cc1ccc(-c2nn(-c3ccccc3)cc2/C=N/NS(=O)(=O)c2ccccc2)cc1	-8.24% (inactive)	
COCC(=O)N1CCC2(CC1)CN(C(=O)Nc1ccc(OC)cc1)C2	-6.27% (inactive)	
Cc1cnc(CNc2cc(-c3ccc(C(=O)N(C)C)cc3)ncn2)cn1	8.03% (inactive)	
O=C(COc1ccc(Cl)cc1)N(Cc1ccccc1)c1ccccn1	5.58% (inactive)	
CCN(CC)C(=O)C1CC(=O)N(c2ccc(OC)cc2)C1c1ccc(OC)cc1 (stereo unspecified)	4.78% (inactive)	
CN(C(=S)Nc1ccccc1F)C1(c2ccccc2Cl)CCCCC1=O (stereo unspecified)	-6.2% (inactive)	
COc1ccc(-c2nc3cnc(N4CCN(C)CC4)nc3n(C)c2=O)cc1	-1.16% (inactive)	
O=C(O)c1cc2c(cc1S(=O)(=O)O)[C@H]1[C@@H]([C@H]3[C@H]2[C@@]2(Cl)C(Cl)=C(Cl)[C@]3(Cl)C2(Cl)Cl)[C@]2(Cl)C(Cl)=C(Cl)[C@@]1(Cl)C2(Cl)Cl	-3.51% [at 11.4 µM] (inactive)	
N/C(=N\OC(=O)c1cc(-c2ccccc2)nc2ccccc12)c1ccc(Cl)cc1	-8.2% (inactive)	
NC(N)=N/N=C(\c1ccc(Cl)cc1)C1CC1	1.81% [at 11.4 µM] (inactive)	
Cc1cccc(N(C)S(=O)(=O)c2ccc3[nH]c(=O)c(=O)[nH]c3c2)c1	-6.04% (inactive)	
c1ccc2c(c1)c1ccccc1n2Cn1c2ccccc2c2ccccc21	-12.9% [at 11.4 µM] (inactive)	
COc1cccc(-c2cc(NCCc3c[nH]c4ccc(OC)cc34)ncn2)c1		15.8 µM (active)
COCCn1c(=O)c(C)nc2cnc(Nc3cccc(OC)c3)nc21	-12.8% (inactive)	
Cc1ccc(CS(=O)(=O)CCC(=O)N2CCOCC2)cc1	7.49% (inactive)	
C[N+]1(CCOc2ccc([N+](=O)[O-])cc2)CCOCC1	-9.46% (inactive)	
C/C(=C\C1CCCCC1)C(NC(=O)c1ccc(C(F)(F)F)cc1)c1ccc(-c2ccccc2)cc1 (stereo unspecified)	7.77% (inactive)	
COc1cccc(-c2nccc(NCc3cccc(C)c3)n2)c1		10 µM (active)
CCOc1ccccc1-n1nnnc1SCC(=O)Nc1cc(C)on1	-4.39% (inactive)	
CSc1nc2c(c(=O)[nH]1)C(c1ccncc1)C(C(=O)OC(C)C)=C(C)N2 (stereo unspecified)	-16.1% (inactive)	
